One compound from the supplement of paper PMC11732987, “Enantioselective OTUD7B fragment discovery through chemoproteomics screening and high-throughput optimisation” (Communications Chemistry, 2025) can be followed below.

Structures are written as SMILES. A number with no mark means an inactive call.

Common to all, as to assay: log2 ratio of Biotin-Ahx-Ub-VS probe labelling (fragment/DMSO); higher = less target engagement (more negative = stronger competition), active = hit call of the paper (q ≤ 0.05, log2 ratio ≤ -1)
What all share (details): compound concentration: 200 uM; treatment time: 3 h

One test addresses T1, OTUD6B (UniProt Q8N6M0).
T1 sequence (whole entry): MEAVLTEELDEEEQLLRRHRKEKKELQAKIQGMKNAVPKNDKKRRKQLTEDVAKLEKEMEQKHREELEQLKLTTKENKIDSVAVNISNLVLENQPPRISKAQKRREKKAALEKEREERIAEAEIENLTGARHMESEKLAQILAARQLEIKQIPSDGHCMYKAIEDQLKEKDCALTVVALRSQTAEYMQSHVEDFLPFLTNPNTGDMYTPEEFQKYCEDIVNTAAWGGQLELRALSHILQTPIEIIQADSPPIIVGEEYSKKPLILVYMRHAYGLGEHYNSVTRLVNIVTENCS
In a few lines: (§1)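 Global-median-normalised Spectronaut label-free quantities were compared by unpaired t-test, and values are average log2 ratios of fragment over vehicle. Only proteins with ≥2 unique peptides were used. HEK293T lysate (495 µg per sample) was treated in triplicate with fragment at 200 µM or vehicle for 3 h and then with Biotin-Ahx-Ub-VS at 0.5 µM final for 1 h. Labelled DUBs were then NeutrAvidin-enriched, digested with LysC and trypsin, and run by diaPASEF LC-MS/MS.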

In a further test the target is T2, OTUD7B (UniProt Q6GQQ9).
T2 sequence (whole entry): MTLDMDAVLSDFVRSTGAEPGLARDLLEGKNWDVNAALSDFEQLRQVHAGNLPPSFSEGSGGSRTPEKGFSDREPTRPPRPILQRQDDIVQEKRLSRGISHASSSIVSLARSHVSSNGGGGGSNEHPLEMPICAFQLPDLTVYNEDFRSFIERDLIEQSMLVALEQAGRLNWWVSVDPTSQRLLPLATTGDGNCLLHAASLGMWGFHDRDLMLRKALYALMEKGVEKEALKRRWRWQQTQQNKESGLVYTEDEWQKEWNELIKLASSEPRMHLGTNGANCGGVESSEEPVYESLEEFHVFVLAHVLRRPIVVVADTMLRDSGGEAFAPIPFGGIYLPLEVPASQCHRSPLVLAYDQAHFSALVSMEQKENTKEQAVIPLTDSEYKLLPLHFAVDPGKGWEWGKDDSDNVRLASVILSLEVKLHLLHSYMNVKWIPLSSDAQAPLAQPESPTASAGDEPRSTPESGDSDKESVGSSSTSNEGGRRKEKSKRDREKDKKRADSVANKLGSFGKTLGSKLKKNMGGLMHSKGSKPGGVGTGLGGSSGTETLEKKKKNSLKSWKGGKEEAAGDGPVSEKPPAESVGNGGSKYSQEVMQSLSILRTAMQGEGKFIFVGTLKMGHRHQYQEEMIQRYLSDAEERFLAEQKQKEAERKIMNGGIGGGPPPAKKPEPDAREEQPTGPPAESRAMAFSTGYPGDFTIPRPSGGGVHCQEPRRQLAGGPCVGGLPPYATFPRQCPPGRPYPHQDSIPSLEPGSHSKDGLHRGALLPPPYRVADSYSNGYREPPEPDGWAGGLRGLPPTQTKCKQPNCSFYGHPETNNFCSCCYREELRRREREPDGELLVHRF
In a few lines:
as §1

The target in a further test is PRPF8 (UniProt Q6P2Q9). In a few lines: as §1
The next test deals with T3, PSMD7 (UniProt P51665).
T3 sequence (whole entry): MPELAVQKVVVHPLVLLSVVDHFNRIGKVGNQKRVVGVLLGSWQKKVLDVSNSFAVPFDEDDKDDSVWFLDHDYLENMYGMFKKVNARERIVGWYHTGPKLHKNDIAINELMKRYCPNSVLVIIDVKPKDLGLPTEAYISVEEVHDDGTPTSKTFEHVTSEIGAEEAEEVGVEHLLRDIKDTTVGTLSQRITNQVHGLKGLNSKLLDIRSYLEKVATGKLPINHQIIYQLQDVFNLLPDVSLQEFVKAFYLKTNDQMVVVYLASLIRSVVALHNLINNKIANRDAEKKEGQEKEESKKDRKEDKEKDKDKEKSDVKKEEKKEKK
In a few lines:
as §1

The target of the next test is UCHL1 (UniProt P09936). In a few lines: as §1
The target in a further test is T4, UCHL3 (UniProt P15374).
T4 sequence (whole entry): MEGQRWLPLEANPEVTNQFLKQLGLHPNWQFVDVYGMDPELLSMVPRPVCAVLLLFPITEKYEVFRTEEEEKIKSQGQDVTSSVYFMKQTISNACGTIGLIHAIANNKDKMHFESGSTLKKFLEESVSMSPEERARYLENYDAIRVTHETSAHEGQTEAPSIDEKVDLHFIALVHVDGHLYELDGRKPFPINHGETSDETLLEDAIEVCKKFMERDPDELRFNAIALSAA
The essentials: as §1

A further test has as its target T5, UCHL5 (UniProt Q9Y5K5).
T5 sequence (whole entry): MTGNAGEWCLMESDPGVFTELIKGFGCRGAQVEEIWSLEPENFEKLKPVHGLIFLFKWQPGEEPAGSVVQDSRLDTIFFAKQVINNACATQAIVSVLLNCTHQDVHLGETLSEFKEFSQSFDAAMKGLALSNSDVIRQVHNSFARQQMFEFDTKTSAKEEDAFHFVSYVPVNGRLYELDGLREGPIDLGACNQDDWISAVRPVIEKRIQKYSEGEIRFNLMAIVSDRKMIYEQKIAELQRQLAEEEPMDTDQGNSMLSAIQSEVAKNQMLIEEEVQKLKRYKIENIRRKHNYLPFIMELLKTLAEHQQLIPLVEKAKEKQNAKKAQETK
In a few lines: as §1

Another test has as its target USP10 (UniProt Q14694). In a few lines:
as §1

The target of another test is T6, USP15 (UniProt Q9Y4E8).
T6 sequence (whole entry): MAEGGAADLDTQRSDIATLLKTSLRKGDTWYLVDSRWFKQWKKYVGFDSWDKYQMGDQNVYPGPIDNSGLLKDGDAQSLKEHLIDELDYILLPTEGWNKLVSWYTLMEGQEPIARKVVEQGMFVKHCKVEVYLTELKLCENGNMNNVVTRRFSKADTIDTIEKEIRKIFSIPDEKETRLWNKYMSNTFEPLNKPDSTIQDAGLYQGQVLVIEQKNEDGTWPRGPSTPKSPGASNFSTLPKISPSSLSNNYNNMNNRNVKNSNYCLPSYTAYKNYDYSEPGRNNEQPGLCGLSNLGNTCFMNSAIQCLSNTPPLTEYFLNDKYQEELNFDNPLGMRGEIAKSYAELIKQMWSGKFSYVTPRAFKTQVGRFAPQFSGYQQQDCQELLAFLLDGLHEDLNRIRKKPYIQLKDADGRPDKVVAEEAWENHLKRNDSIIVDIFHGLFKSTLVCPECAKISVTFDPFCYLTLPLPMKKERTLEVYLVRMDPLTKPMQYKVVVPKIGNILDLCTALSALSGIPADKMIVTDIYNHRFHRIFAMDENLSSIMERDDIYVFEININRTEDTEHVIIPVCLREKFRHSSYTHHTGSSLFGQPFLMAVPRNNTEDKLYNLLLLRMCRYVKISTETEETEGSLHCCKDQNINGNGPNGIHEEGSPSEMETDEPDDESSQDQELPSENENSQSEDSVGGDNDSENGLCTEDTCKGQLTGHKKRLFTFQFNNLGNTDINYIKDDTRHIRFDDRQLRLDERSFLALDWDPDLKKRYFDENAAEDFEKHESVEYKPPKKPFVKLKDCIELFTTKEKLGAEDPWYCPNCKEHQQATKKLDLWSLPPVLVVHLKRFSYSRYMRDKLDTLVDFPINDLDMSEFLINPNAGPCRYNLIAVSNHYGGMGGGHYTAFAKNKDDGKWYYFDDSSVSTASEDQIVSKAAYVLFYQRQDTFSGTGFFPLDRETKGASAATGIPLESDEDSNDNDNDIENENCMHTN
In a few lines: as §1

Chain of USP10 (Q14694 whole entry): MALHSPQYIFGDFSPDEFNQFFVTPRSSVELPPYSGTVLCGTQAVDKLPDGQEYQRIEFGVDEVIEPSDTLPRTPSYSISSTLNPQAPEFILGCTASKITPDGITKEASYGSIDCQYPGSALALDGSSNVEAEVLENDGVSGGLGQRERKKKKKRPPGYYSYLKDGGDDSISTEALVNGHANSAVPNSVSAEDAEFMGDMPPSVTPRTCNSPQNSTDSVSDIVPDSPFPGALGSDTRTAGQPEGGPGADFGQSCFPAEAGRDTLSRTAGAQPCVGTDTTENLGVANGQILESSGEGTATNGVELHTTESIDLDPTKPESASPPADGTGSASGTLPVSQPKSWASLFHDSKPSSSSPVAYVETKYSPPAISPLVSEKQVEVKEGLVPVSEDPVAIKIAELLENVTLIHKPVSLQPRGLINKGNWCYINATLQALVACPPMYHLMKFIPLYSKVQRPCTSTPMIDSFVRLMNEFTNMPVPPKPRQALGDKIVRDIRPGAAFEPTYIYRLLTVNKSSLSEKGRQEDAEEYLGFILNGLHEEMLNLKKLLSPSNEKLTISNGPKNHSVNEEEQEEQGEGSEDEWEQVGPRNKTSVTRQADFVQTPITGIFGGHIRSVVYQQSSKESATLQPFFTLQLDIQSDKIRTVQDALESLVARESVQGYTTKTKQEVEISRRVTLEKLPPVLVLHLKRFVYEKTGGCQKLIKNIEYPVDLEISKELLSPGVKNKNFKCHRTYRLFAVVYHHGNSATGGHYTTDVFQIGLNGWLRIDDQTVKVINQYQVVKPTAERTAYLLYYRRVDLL
Chain of UCHL1 (P09936 whole entry, looked up): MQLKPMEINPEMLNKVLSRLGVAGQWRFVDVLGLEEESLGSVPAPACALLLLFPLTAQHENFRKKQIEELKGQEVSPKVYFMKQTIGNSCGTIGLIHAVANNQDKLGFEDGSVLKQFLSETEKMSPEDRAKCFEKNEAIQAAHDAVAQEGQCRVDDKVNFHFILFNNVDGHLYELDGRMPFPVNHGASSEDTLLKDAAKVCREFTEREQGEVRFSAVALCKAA

Regarding `Cl.Cn1cnc2cc(CNC(=O)CCl)ccc21`, the “log2 ratio of Biotin-Ahx-Ub-VS probe labelling” value with OTUD6B is -0.108; in the test with OTUD7B it was -0.399; with PRPF8, 0.126; in the test with PSMD7, -0.0706; with UCHL1, -1.72 (active); with UCHL3, 0.249. Further, the “log2 ratio of Biotin-Ahx-Ub-VS probe labelling” value was 0.000192 in the test with UCHL5, -0.194 with USP10 and -0.333 with USP15.
